Assay [1] in a line: NCI Yeast Anticancer Drug Screen. Data for the rad50 strain (AID 155).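 Further: 0% = growth of vehicle-only cultures of the same strain.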 As to conditions: S. cerevisiae rad50 strain growth inhibition, hits give high values. The procedure, abridged: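 Readout: growth inhibition relative to vehicle-treated cultures. Compound exposure was carried out in a genetically defined yeast strain deficient in DNA damage repair.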
Assay [2] can be described thus: NCI Yeast Anticancer Drug Screen. Data for the mec2-1 strain (AID 157). Particulars: S. cerevisiae mec2-1 strain, hits give high values. The procedure, abridged:
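Yeast mec2-1 mutant treated with compound. Readout: growth inhibition vs vehicle controls.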

Assay [3] is described as follows: NCI Yeast Anticancer Drug Screen. Data for the sgs1 mgt1 strain (AID 161).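 Further: 0% = growth of cultures given vehicle only.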 As to conditions: S. cerevisiae sgs1 mgt1 strain, hits give high values. The procedure, abridged:
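Test agents were incubated with a DNA-repair-mutant yeast strain. Growth was then read and compared against vehicle-treated controls.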

Assay [4] in a line: NCI Yeast Anticancer Drug Screen. Data for the cln2 rad14 strain (AID 165).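 Further: 0% = growth equal to vehicle treated cultures.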 As to conditions: S. cerevisiae cln2 rad14 strain, hits give high values. The procedure, abridged: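 cln2 rad14 yeast strain; compound exposure; growth inhibition read vs vehicle controls.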
Assay [5] is described as follows: NCI Yeast Anticancer Drug Screen. Data for the bub3 strain (AID 167). As to conditions: S. cerevisiae bub3 mutant strain, hits give high values. The procedure, abridged:
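Readout: yeast growth inhibition, expressed relative to vehicle-only wells. The test organism is a mutant strain from a panel with lesions in DNA repair or checkpoint genes.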

Assay [6] can be described thus: NCI Yeast Anticancer Drug Screen. Data for the mlh1 rad18 strain (AID 175). Particulars: S. cerevisiae mlh1 rad18 strain growth inhibition, hits give high values. The procedure, abridged: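 Yeast w/ defined DNA-repair lesions; compound exposure; growth vs vehicle controls → % inhibition.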
Where [7] appears, read: at 5.0 µM (retest, dose inferred, filed as 0.5).
Where [8] appears, read: at 50.0 µM (retest, dose inferred, filed as 5.0).

The panel holds about 79,000 compounds, 15% with a hit somewhere; the sample as a whole holds those more often. A number with no mark means an inactive call. Calls of active or inactive are those of the source. No stated cut-off is given here; in the data, active means growth inhibition above about 70%; inactive means the rest.

As for `O=C(c1ccc2ccccc2c1)N1CC1`, the growth inhibition in assay [1] (setting [7]) was -27%; in assay [1] (setting [8]), 23%; in assay [1] (at 50.0 µM) it was 71.8% (active); in assay [2] (setting [7]), -6%; in assay [2] (setting [8]), -12%; in assay [2] (at 50.0 µM) it was -1.65%. In addition, the growth inhibition in assay [3] (setting [7]) is -14%; in assay [3] (setting [8]), 5%; in assay [3] (at 50.0 µM) it was 41.8%; in assay [4] (setting [7]) it was -12%; in assay [4] (setting [8]), 57%; in assay [4] (at 50.0 µM), 66.5%. Moreover, the growth inhibition in assay [5] (setting [7]) was 2%; in assay [5] (setting [8]) it was 54%; in assay [5] (at 50.0 µM), 58.9%; in assay [6] (setting [7]), -24%; in assay [6] (setting [8]), 52%; in assay [6] (at 50.0 µM) it was 63.2%.

In the case of `C[N+](C)(C)CC1CCCC1=O` (configuration not stated), the growth inhibition in assay [1] (setting [7]) is 18%; in assay [1] (setting [8]), 70% (active); in assay [1] (at 50.0 µM), 51.6%; in assay [2] (setting [7]) it was 16%; in assay [2] (setting [8]), 59%; in assay [2] (at 50.0 µM) it was 21.3%. In addition, the growth inhibition is 13% in assay [3] (setting [7]); 58% in assay [3] (setting [8]); 24.6% in assay [3] (at 50.0 µM); 11% in assay [4] (setting [7]); 34% in assay [4] (setting [8]); 19.2% in assay [4] (at 50.0 µM). The growth inhibition was 20% in assay [5] (setting [7]); 70% (active) in assay [5] (setting [8]); 8.15% in assay [5] (at 50.0 µM); 21% in assay [6] (setting [7]); 77% (active) in assay [6] (setting [8]); 22.6% in assay [6] (at 50.0 µM).

For `COc1ccc(P2(=S)Oc3ccc(C(c4ccccc4)(c4ccccc4)c4ccccc4)cc3O2)cc1` (configuration not stated), the growth inhibition in assay [1] (setting [7]) was 36%; in assay [1] (setting [8]) it was 96% (active); in assay [1] (at 50.0 µM), 38.6%; in assay [2] (setting [7]), 11%; in assay [2] (setting [8]) it was 98% (active); in assay [2] (at 50.0 µM), 64.3%. The growth inhibition in assay [3] (setting [7]) is 34%; in assay [3] (setting [8]), 96% (active); in assay [3] (at 50.0 µM), 54.7%; in assay [4] (setting [7]) it was 24%; in assay [4] (setting [8]), 98% (active); in assay [4] (at 50.0 µM), 63.2%. Moreover, the growth inhibition in assay [5] (setting [7]) is 7%; in assay [5] (setting [8]) it was 98% (active); in assay [5] (at 50.0 µM), 48.9%; in assay [6] (setting [7]), 34%; in assay [6] (setting [8]), 98% (active); in assay [6] (at 50.0 µM), 58.1%.

On to `Oc1c(Cl)c(Cl)cc(Cl)c1Cc1c(Cl)cc(Cl)c(Cl)c1[O][Pb]([c]1ccccc1)([c]1ccccc1)[c]1ccccc1`, for which the growth inhibition was 99% (active) in assay [1] (setting [7]); 87% (active) in assay [1] (setting [8]); 99.5% (active) in assay [1] (at 50.0 µM); 99% (active) in assay [2] (setting [7]); 90% (active) in assay [2] (setting [8]); 99.5% (active) in assay [2] (at 50.0 µM). Also, the growth inhibition in assay [3] (setting [7]) is 99% (active); in assay [3] (setting [8]), 89% (active); in assay [3] (at 50.0 µM), 99.7% (active); in assay [4] (setting [7]), 99% (active); in assay [4] (setting [8]), 87% (active); in assay [4] (at 50.0 µM) it was 99% (active). Further, the growth inhibition in assay [5] (setting [7]) was 99% (active); in assay [5] (setting [8]), 89% (active); in assay [5] (at 50.0 µM) it was 99.3% (active); in assay [6] (setting [7]), 99% (active); in assay [6] (setting [8]), 87% (active); in assay [6] (at 50.0 µM) it was 99.5% (active).

As to `CCCNC1=C(C)C(=O)C2=C(C1=O)[C@H](COC(N)=O)[C@]1(OC)[C@@H]3N[C@@H]3CN21`, the growth inhibition in assay [1] (setting [7]) is 15%; in assay [1] (setting [8]), 66%; in assay [1] (at 50.0 µM) it was 36.8%; in assay [2] (setting [7]), 15%; in assay [2] (setting [8]), 76% (active); in assay [2] (at 50.0 µM), 38.9%. The growth inhibition was 11% in assay [3] (setting [7]); 64% in assay [3] (setting [8]); 39.6% in assay [3] (at 50.0 µM); 5% in assay [4] (setting [7]); 79% (active) in assay [4] (setting [8]); 51.7% in assay [4] (at 50.0 µM). The growth inhibition was 2% in assay [5] (setting [7]); 37% in assay [5] (setting [8]); 9.7% in assay [5] (at 50.0 µM); 47% in assay [6] (setting [7]); 93% (active) in assay [6] (setting [8]); 79.8% (active) in assay [6] (at 50.0 µM).

Take `O=C(O)C1CC2c3ccccc3C1([N+](=O)[O-])c1ccccc12` (configuration not stated): the growth inhibition in assay [1] (setting [7]) is 0%; in assay [1] (setting [8]) it was 8%; in assay [1] (at 50.0 µM), 14.2%; in assay [2] (setting [7]) it was -1%; in assay [2] (setting [8]), 4%; in assay [2] (at 50.0 µM) it was 1.45%. The growth inhibition in assay [3] (setting [7]) was 0%; in assay [3] (setting [8]), 7%; in assay [3] (at 50.0 µM), 31.1%; in assay [4] (setting [7]) it was -3%; in assay [4] (setting [8]), 15%; in assay [4] (at 50.0 µM) it was 41%. The growth inhibition is 2% in assay [5] (setting [7]); 6% in assay [5] (setting [8]); 3.5% in assay [5] (at 50.0 µM); 0% in assay [6] (setting [7]); 8% in assay [6] (setting [8]); 21.1% in assay [6] (at 50.0 µM).

Consider `O=S(O)O.O=S(O)O.[Co].[NH2-].[NH2-].[NH2-].[NH2-]`, for which the growth inhibition in assay [1] (setting [7]) was 7%; in assay [1] (setting [8]), 21%; in assay [1] (at 50.0 µM), -5.55%; in assay [2] (setting [7]), -1%; in assay [2] (setting [8]) it was 7%; in assay [2] (at 50.0 µM), 29.4%. The growth inhibition in assay [3] (setting [7]) was 20%; in assay [3] (setting [8]) it was 22%; in assay [3] (at 50.0 µM) it was 2.5%; in assay [4] (setting [7]), 33%; in assay [4] (setting [8]), 16%; in assay [4] (at 50.0 µM), 47.9%. Further, the growth inhibition is 12% in assay [5] (setting [7]); 5% in assay [5] (setting [8]); -5.25% in assay [5] (at 50.0 µM); 3% in assay [6] (setting [7]); 26% in assay [6] (setting [8]); 16% in assay [6] (at 50.0 µM).

As for `O=[N+]([O-])c1ccc(CS(=O)(=O)C(Cl)Cl)o1`, the growth inhibition in assay [1] (setting [7]) is 10%; in assay [1] (setting [8]) it was 79% (active); in assay [1] (at 50.0 µM), 92% (active); in assay [2] (setting [7]) it was -1%; in assay [2] (setting [8]) it was 52%; in assay [2] (at 50.0 µM), 59.5%. In addition, the growth inhibition in assay [3] (setting [7]) was 3%; in assay [3] (setting [8]), 79% (active); in assay [3] (at 50.0 µM), 87.9% (active); in assay [4] (setting [7]), -6%; in assay [4] (setting [8]), 68%; in assay [4] (at 50.0 µM), 78.8% (active). The growth inhibition is -7% in assay [5] (setting [7]); 56% in assay [5] (setting [8]); 48.1% in assay [5] (at 50.0 µM); 15% in assay [6] (setting [7]); 90% (active) in assay [6] (setting [8]); 95.6% (active) in assay [6] (at 50.0 µM).

Turning to `CC1=C[C@H]2O[C@H]3C[C@H]4OC(=O)/C=C\C=C\C(=O)OCC[C@@H](C)C(O)C(=O)OC[C@@]2(CC1)[C@@]4(C)[C@]31CO1` (some centres not stated), the growth inhibition in assay [1] (setting [7]) was 99% (active); in assay [1] (setting [8]), 98% (active); in assay [1] (at 50.0 µM), 93.5% (active); in assay [2] (setting [7]) it was 99% (active); in assay [2] (setting [8]), 99% (active); in assay [2] (at 50.0 µM), 95% (active). Moreover, the growth inhibition in assay [3] (setting [7]) is 100% (active); in assay [3] (setting [8]) it was 99% (active); in assay [3] (at 50.0 µM) it was 95% (active); in assay [4] (setting [7]) it was 99% (active); in assay [4] (setting [8]) it was 98% (active); in assay [4] (at 50.0 µM) it was 93.2% (active). Moreover, the growth inhibition is 99% (active) in assay [5] (setting [7]); 99% (active) in assay [5] (setting [8]); 94.3% (active) in assay [5] (at 50.0 µM); 99% (active) in assay [6] (setting [7]); 98% (active) in assay [6] (setting [8]); 93.5% (active) in assay [6] (at 50.0 µM).

These data come from PubChem BioAssay (NCI).
